PubChem BioAssay (Tox21)
Inconclusive results are not listed. The source made the active and inactive calls. Unless noted, the call rests on the fitted dose curve; in most records, active means well fitted curve in the direction sought with a large enough effect in the repeat runs; inconclusive means weak or mixed curves; inactive means no such curve, though single readings can be large; an effect the other way counts as inactive or inconclusive.

Key:
[1] = target: Estrogen receptor beta (Homo sapiens) (UniProt Q92731); assay: qHTS assay to identify small molecule agonists of the estrogen receptor beta (ER-beta) signaling pathway (AID 1259377; active means well fitted activation curve with a large enough effect in the signal ratio in the repeat runs, not every such curve was filed as active; the % refers to the signal ratio)
Outline: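 A UAS-controlled beta-lactamase reporter in ER-beta-UAS-bla HEK293T cells reports receptor activation. Compounds act for 16 hr at 37C in 2% charcoal-stripped serum, and a FRET substrate is read by fluorescence after 2 hours.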

[2] = target: Estrogen receptor beta (Homo sapiens) (UniProt Q92731); assay: qHTS assay to identify small molecule antagonists of the estrogen receptor beta (ER-beta) signaling pathway (AID 1259378; active means well fitted inhibition curve with a large enough effect in the signal ratio in the repeat runs, not every such curve was filed as active; the % refers to the signal ratio)
Outline: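 ER-beta-UAS-bla HEK293T (GripTite) cells in 2% charcoal-stripped FBS medium were preincubated 6 hr at 37C, dosed with compound, then stimulated with 1 nM E2 (final) for 16 hr; beta-lactamase reporter read by B/G FRET fluorescence after 2 hr substrate loading.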

[3] = qHTS assay to identify small molecule agonists of the androgen receptor (AR) signaling pathway in the presence of an antagonist - cell viability counter screen (AID 1259379);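 further: MDA-kb2 human breast cancer cells carrying an MMTV luciferase reporter; series mostly up to about 92 µM; nearly all actives have a fitted effect of over 25% in size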
Outline: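 Viability counter screen: CellTiter-Fluor fluorescence, measured in the same wells as the luciferase read-out. MDA-kb2 cells, 3,000/well, with nilutamide at 3.0uM final and compounds at 15 concentrations, 16 hr at 37C, 0% CO2.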

[4] = qHTS assay to identify small molecule agonists of the estrogen receptor beta (ER-beta) signaling pathway - cell viability counter screen (AID 1259380); further: nearly all actives have a fitted effect of over 30% in size
Outline: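 Luminescence read-out (CellTiter-Glo, 30 min, room temp) taken in the same wells as the beta-lactamase reporter assay; ER-beta-UAS-bla HEK293T cells exposed to DMSO-dissolved compounds for 16 hr at 37C in 2% charcoal-stripped FBS medium.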

[5] = qHTS assay to identify small molecule antagonists of the estrogen receptor beta (ER-beta) signaling pathway - cell viability counter screen (AID 1259382); further: series mostly up to about 92 µM; nearly all actives have a fitted effect of over 55% in size
Outline: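 Luminescent ATP read-out (CellTiter-Glo, 30 min, RT) taken in the same wells as the bla reporter assay. HEK293T ER-beta-UAS-bla cells in 2% charcoal-stripped FBS were exposed to compounds with 1nM E2 for 16 hr at 37C.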

[6] = target: Estrogen receptor (Homo sapiens) (UniProt P03372); assay: qHTS assay to identify small molecule agonists of the estrogen receptor alpha (ER-alpha) signaling pathway in the presence of an antagonist (AID 1259383; calls by dose curve; further: top concentration of the series differs between compounds; nearly all actives have a fitted effect of over 15% in size)
Outline: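 Luciferase luminescence (ONE-Glo, 30min at room temperature) measured in VM7Luc4E2 cells after 22hr compound exposure at 15 concentrations, with 10.0nM ICI-182,780 final present; cells express endogenous ER-alpha and carry four EREs upstream of luciferase.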

[7] = qHTS assay to identify small molecule agonists or antagonists of the thyroid stimulating hormone receptor (TSHR) signaling pathway - wild type cell line counter screen (AID 1259384; calls by dose curve)
Outline: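 Wild-type HEK293 cells were plated 18 h at 37 C/5% CO2, pin-dosed with compound plus Ro20-1724 medium, held 30 min at room temperature, then given cAMP-d2 and anti-cAMP-cryptate; fluorescence was read after 1 h. Fifteen concentrations, triplicate.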

[8] = target: Thyrotropin receptor (Homo sapiens) (UniProt P16473); assay: qHTS assay to identify small molecule antagonists of the thyroid stimulating hormone receptor (TSHR) signaling pathway (AID 1259385; calls by dose curve; further: nearly all actives have a fitted effect of over 20% in size)
Outline: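 TSHR-HEK293 cells were plated and held 18 h at 37C/5% CO2, then given compound plus Ro20-1724 and stimulated with TSH at 1.5 ng/mL final. After 30 min at room temperature, cAMP was detected with cAMP-d2/anti-cAMP-cryptate (1 h) by fluorescence.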

[9] = qHTS assay to identify small molecule agonists of the estrogen receptor alpha (ER-alpha) signaling pathway in the presence of an antagonist - cell viability counter screen (AID 1259386);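 further: series mostly up to about 92 µM; cells exposed to compounds for 22 h at 37 °C before the viability read; nearly all actives have a fitted effect of over 30% in size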
Outline: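 Read-out: CellTiter-Fluor fluorescence after 1hr reagent incubation, measured in the same wells as the luciferase readout. VM7Luc4E2 cells were exposed to 15 compound concentrations with 10.0nM ICI-182,780 for 22hr at 37C.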

[10] = target: Progesterone receptor (Homo sapiens) (UniProt P06401); assay: qHTS assay to identify small molecule agonists of the progesterone receptor (PR) signaling pathway (AID 1346784; calls by dose curve; further: nearly all actives have a fitted effect of over 30% in size)
Outline: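 Agonist mode, quantitative HTS format in a HEK 293T line expressing a UAS-controlled beta-lactamase reporter; 16 hr compound exposure at 37C in 2% charcoal-stripped FBS, then LiveBLAzer B/G FRET fluorescence.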

[11] = target: Progesterone receptor (Homo sapiens) (UniProt P06401); assay: qHTS assay to identify small molecule antagonists of the progesterone receptor (PR) signaling pathway (AID 1346795; active means well fitted inhibition curve with a large enough effect in the signal ratio in the repeat runs, not every such curve was filed as active; the % refers to the signal ratio)
Outline: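 HEK293T PR-UAS-bla reporter cells in charcoal-stripped serum (2%) received compound after a 6 hr settling period, followed by R5020 agonist at 1 nM final; 16 hr incubation preceded the FRET substrate step and fluorescence measurement.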

[12] = qHTS assay to identify small molecule antagonists of the progesterone receptor (PR) signaling pathway - cell viability counter screen (AID 1346798); further: series mostly up to about 92 µM; nearly all actives have a fitted effect of over 50% in size
Outline: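 Same-well multiplex: after 16 hr at 37C with compound and R5020 stimulation, HEK293T cells carrying a UAS-bla reporter received LiveBLAzer substrate (2 hr RT), then CellTiter-Glo (30 min RT) for luminescent viability.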

[13] = qHTS assay to identify small molecule agonists of the progesterone receptor (PR) signaling pathway - cell viability counter screen (AID 1346799; calls by dose curve; further: nearly all actives have a fitted effect of over 45% in size)
Outline: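 Counter screen for cytotoxicity: compound-treated PR-UAS-bla HEK293T cells (16 hr, 37C, 5% CO2) were assayed with CellTiter-Glo, luminescence measured after 30 min at room temperature.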

[14] = qHTS assay to identify small molecule antagonists of the TGF-beta/Smad signaling pathway - cell viability counter screen (AID 1346824); further: nearly all actives have a fitted effect of over 50% in size
Outline: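 SBE-bla HEK 293T cells were plated overnight at 37 C, then given compounds in DMSO plus TGF-beta1 (added as 0.25 ng/mL solution) for 5 hr. After the bla read, CellTiter-Glo was added to the same wells and luminescence read after 30 min at room temperature.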

[15] = qHTS assay to identify small molecule agonists of the TGF-beta/Smad signaling pathway - cell viability counter screen (AID 1346829); further: top concentration of the series differs between compounds; nearly all actives have a fitted effect of over 45% in size
Outline: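 Cytotoxicity counter screen: CellTiter-Glo luminescence (30 min, room temperature) measured in the SBE-bla HEK 293T reporter wells after 5 hr compound treatment at 37 C and the 2 hr substrate step.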

[16] = qHTS assay to identify small molecule agonists of the TGF-beta/Smad signaling pathway (AID 1346859; active means well fitted activation curve with a large enough effect in the signal ratio in the repeat runs, not every such curve was filed as active; the % refers to the signal ratio; further: series mostly up to about 77 µM)
Outline: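 Smad-responsive beta-lactamase reporter cells (HEK 293T) received compounds from DMSO stocks after overnight attachment, were incubated 5 hr, then treated 2 hr with FRET substrate before dual-emission fluorescence measurement (405 nm excitation).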

[17] = target: Thyrotropin-releasing hormone receptor (Homo sapiens) (UniProt P34981); assay: qHTS assay to identify small molecule antagonists of the thyrotropin-releasing hormone receptor (TRHR) signaling pathway (AID 1346877; active means well fitted inhibition curve with a large enough effect in the repeat runs, not every such curve was filed as active; further: series mostly up to about 51 µM)
Outline: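 HEK293/TRHR cells, 18 h, 37 °C; Ca2+ dye 2 h; cpd 5 min RT; TRH 1 nM final; fluorescence read 3 min, 1 s intervals; 15 concs, triplicate.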

[18] = target: Thyrotropin-releasing hormone receptor (Homo sapiens) (UniProt P34981); assay: qHTS assay to identify small molecule agonists of the thyrotropin-releasing hormone receptor (TRHR) signaling pathway (AID 1346891; calls by dose curve;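 further: HEK293 cells expressing TRHR with calcium dye readout; series mostly up to about 58 µM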)
Outline: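 Agonist-mode calcium mobilisation screen: TRHR-transfected HEK293 cells cultured overnight (18 h), dye-loaded for 2 h at 37 °C, exposed to compounds, and monitored by fluorescence for 3 min.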

[19] = Human pregnane X receptor (PXR) small molecule agonists, qHTS cell viability counter screen (AID 1346977); further: nearly all actives have a fitted effect of over 50% in size
Outline: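 Measures live-cell protease fluorescence (CellTiter-Fluor) in PXR-Luc HepG2 cells treated 24hr with compounds at 37C. Cells had 5hr to attach before pin transfer of DMSO solutions.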

[20] = target: Androgen receptor (Homo sapiens) (UniProt P10275); assay: qHTS assay to identify small molecule agonists of the androgen receptor (AR) signaling pathway in the presence of an antagonist (AID 1259381; calls by dose curve; further: nearly all actives have a fitted effect of over 15% in size)
Outline: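 Luciferase read-out (ONE-Glo, 30min room temperature) in MDA-kb2 MMTV-reporter cells; agonist mode run in presence of AR antagonist nilutamide, 3.0uM final. Compounds tested as 15-point series, 16hr exposure at 37C, 0% CO2.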

Measured: Potency

Chain of Thyrotropin-releasing hormone receptor (Homo sapiens) (P34981 whole entry, looked up): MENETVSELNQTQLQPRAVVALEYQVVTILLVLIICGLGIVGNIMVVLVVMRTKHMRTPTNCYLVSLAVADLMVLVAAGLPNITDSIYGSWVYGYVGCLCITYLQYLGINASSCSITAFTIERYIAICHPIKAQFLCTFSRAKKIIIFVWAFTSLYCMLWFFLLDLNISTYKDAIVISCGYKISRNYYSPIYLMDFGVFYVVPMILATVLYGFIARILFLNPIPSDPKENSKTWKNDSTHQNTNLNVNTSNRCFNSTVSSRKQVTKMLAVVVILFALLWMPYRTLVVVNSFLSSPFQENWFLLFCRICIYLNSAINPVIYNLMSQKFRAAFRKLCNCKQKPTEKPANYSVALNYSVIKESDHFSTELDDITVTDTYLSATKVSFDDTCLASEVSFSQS
Chain of Thyrotropin receptor (Homo sapiens) (P16473 whole entry, looked up): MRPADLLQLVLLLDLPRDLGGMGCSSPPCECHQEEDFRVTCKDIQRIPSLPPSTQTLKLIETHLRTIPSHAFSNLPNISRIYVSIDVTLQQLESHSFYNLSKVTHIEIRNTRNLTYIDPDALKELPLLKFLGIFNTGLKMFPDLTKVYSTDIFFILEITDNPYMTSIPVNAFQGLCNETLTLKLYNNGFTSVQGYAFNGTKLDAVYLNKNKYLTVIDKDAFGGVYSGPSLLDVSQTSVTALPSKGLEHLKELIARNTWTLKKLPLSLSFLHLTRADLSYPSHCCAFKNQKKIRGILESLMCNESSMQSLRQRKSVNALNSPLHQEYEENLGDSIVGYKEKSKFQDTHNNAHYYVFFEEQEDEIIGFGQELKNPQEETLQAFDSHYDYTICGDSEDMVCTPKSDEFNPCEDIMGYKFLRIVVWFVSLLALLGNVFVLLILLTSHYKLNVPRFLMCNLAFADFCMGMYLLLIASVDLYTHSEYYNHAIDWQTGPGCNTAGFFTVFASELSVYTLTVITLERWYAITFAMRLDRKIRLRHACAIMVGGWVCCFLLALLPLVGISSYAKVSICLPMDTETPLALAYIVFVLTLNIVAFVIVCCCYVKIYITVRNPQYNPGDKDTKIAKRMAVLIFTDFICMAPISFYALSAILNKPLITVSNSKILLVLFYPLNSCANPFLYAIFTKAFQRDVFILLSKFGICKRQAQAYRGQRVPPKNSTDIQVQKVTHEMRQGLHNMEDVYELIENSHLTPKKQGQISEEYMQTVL
Chain of Androgen receptor (Homo sapiens) (P10275 whole entry, looked up): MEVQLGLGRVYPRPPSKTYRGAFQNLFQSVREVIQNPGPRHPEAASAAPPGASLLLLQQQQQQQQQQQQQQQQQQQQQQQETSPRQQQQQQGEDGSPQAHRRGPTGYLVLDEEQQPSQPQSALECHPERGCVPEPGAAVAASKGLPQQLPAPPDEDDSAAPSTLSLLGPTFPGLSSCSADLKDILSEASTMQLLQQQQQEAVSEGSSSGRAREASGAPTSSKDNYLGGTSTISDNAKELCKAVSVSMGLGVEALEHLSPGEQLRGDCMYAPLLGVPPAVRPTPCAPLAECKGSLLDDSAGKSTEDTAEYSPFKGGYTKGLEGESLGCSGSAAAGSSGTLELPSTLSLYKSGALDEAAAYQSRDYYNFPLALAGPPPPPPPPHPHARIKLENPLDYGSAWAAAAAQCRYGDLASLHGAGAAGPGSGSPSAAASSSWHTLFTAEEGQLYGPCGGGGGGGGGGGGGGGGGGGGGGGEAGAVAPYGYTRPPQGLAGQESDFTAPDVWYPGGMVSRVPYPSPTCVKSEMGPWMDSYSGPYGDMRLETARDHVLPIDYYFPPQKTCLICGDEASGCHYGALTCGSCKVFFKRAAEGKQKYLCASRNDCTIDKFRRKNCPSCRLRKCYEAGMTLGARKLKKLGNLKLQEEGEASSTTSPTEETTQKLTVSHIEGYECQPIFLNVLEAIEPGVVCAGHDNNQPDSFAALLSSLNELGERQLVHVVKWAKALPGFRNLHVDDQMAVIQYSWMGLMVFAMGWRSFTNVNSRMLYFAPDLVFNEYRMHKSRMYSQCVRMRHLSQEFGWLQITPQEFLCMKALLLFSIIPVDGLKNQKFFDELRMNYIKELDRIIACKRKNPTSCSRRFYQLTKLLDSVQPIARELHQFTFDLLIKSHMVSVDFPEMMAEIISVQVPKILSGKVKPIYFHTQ
Chain of Progesterone receptor (Homo sapiens) (P06401 whole entry, looked up): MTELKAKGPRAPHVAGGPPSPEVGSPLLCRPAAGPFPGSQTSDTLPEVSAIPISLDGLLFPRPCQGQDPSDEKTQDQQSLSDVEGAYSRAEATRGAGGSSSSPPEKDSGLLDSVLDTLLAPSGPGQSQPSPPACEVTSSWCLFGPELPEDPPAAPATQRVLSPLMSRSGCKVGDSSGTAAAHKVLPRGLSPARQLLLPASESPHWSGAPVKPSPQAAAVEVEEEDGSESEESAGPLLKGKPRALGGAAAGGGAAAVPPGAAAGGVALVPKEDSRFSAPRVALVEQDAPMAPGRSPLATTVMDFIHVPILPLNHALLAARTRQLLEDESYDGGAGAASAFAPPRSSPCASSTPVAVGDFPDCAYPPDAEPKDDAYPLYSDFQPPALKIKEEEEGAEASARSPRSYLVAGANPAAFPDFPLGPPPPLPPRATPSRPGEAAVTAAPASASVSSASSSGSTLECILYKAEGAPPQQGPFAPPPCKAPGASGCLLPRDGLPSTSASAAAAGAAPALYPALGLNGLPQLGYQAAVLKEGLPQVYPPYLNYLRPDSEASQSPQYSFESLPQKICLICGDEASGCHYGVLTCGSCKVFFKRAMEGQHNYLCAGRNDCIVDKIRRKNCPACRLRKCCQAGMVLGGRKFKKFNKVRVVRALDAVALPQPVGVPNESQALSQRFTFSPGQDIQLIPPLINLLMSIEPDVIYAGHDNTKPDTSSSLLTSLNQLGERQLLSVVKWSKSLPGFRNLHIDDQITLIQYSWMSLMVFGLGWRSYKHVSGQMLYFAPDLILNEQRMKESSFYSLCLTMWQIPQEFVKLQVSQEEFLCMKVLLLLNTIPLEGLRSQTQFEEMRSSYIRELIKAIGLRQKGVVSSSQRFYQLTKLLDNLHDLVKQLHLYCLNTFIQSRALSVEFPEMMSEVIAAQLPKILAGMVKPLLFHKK
Chain of Estrogen receptor (Homo sapiens) (P03372 whole entry, looked up): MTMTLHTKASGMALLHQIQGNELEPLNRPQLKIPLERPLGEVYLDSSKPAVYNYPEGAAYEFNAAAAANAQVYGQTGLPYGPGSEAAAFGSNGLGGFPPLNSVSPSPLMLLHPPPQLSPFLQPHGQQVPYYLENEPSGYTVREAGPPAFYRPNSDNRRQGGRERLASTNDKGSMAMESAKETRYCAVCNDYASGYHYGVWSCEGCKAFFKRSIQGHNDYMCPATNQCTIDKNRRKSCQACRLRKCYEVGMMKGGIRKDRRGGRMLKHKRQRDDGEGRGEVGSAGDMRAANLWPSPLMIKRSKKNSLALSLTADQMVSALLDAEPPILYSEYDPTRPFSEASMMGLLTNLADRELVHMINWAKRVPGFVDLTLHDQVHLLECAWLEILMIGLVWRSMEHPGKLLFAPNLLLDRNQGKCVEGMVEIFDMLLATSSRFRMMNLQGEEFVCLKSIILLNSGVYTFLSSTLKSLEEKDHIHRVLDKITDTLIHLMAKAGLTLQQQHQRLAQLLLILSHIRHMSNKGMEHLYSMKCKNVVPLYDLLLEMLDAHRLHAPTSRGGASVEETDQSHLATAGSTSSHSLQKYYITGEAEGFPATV
Chain of Estrogen receptor beta (Homo sapiens) (Q92731 whole entry, looked up): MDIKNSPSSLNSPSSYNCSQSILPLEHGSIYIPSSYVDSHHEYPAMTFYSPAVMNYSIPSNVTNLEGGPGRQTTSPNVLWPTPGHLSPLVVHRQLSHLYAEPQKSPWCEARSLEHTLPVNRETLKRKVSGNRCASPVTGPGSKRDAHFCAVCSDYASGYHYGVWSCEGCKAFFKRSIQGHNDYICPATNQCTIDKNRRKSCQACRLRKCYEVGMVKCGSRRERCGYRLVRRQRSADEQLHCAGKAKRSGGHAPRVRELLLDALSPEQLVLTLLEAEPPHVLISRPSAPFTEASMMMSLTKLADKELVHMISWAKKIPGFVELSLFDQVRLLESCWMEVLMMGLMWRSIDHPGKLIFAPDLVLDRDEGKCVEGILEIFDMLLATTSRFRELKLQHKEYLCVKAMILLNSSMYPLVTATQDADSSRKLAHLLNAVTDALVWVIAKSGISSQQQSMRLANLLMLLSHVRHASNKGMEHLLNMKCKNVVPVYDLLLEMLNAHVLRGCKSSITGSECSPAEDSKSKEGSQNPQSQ

COc1cc(-c2ccc(=O)[nH]n2)ccc1OC(F)F
not listed: [20]
inactive: all other assays above

CCCCCCCC1CCCC1=O (stereo not drawn)
not listed: [17] | [18]
inactive: all other assays above

C[N+](C)(CCOc1ccccc1)Cc1cccs1
not listed: [6] | [8] | [10] | [11] | [16] | [17]
inactive: all other assays above

CC(=O)c1ccc2ccccc2c1
not listed: [20]
inactive: all other assays above

CC1CCC(CO)CC1 (stereo not drawn)
not listed: [11] | [12] | [17]
inactive: all other assays above

NS(=O)(=O)Cc1noc2ccccc12
not listed: [6] | [17] | [18]
inactive: all other assays above

CCCOC(=O)CC
not listed: [8] | [10] | [13]
inactive: all other assays above

CCC(C(=O)NC(=O)NC(C)=O)c1ccccc1 (stereo not drawn)
not listed: [12] | [14] | [20]
inactive: all other assays above
